Laboratory results from PubChem BioAssay (NCATS).
Results filed as inconclusive are left out. Entries that show only a call come without a potency. Active and inactive are the calls of the source. Unless noted, calls come from the whole dose curve; as a rule, active = well fitted curve in the direction sought with a large enough effect; inconclusive = small, poorly fitted or top-dose-only effect, or another doubt; inactive = no such curve, though single readings can be large; an effect the other way counts as inactive or inconclusive.

Experiments:
[1] = molecular target: Cytochrome P450 3A4 (Homo sapiens) (UniProt P08684); assay: qHTS Assay for Inhibitors and Substrates of Cytochrome P450 3A4 (AID 884); note: nearly all actives have a fitted effect of over 50% in size
In short: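 Luminescent readout of luciferin produced by CYP3A4 (20 nM) dealkylation of Luciferin-PPXE, 25 uM (its KM). NADPH-driven reaction ran 60 min at RT after 10 min compound preincubation; data scaled to 57 uM ketoconazole as 100% inhibition.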

[2] = Confirmation and Secondary Assay for Modulators of Hemoglobin Beta Chain Splicing at IVS2 654 locus (AID 910);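 note: HeLa cells stably carrying EGFP split by mutant beta-globin IVS2-654 intron; per-well total GFP intensity by laser scanning cytometry after 2-day treatment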
In short: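 Readout: per-well total peak green fluorescence (488 nm ex, 500–520 nm em) from objects 5–250 µm, reflecting correct splicing of an EGFP-654 reporter. Compounds were applied for 2 days at 37 °C to overnight-plated HeLa EGFP-654 cells; controls were DMSO and 500 nM IVS2-654 PNA.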

[3] = Confirmation and Secondary Assay for Modulators of Hemoglobin Beta Chain Splicing at IVS2 705 locus (AID 930);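 note: HeLa cells stably expressing the EGFP-705 splicing reporter; GFP fluorescence per well restored by corrected splicing of the IVS2-705 intron in EGFP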
In short: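 Stable HeLa line with EGFP disrupted by mutant beta-globin intron 2 (705). Overnight attachment, then 2 days of compound at 37C, 5% CO2. Signal: peak GFP intensity summed over objects 5-250 µm.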

[4] = qHTS Assay for Lipid Storage Modulators (AID 1519; calls by dose curve); conditions: Drosophila S3 cells, BODIPY lipid droplet/cell ratio, laser cytometry, cells loaded with oleic acid
In short: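 Cells seeded at 5,000 per well were treated with compounds over a concentration series and loaded with oleic acid (400 uM, as added). Lipid droplet fluorescence (488 nm excitation, 500-530 nm channel) was read by laser-scanning cytometry and normalized to 20 uM Triacsin C.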

Furin (Homo sapiens) = Furin (Homo sapiens) (UniProt P09958); assay: Furin counterscreen qHTS for Zika virus inhibitors (AID 1347149); note: nearly all actives have a fitted effect of over 70% in size; note: potency is the fitted concentration of half-maximal effect;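 for activity change, negative = inhibition: purified recombinant full-length human furin enzyme at 5 nM; fluorescence gain from furin cutting a BOC-RVRR-AMC peptide substrate over 15 min; top concentration of the series differs between compounds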
In short: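 Counterscreen measures cleavage of 2 microM BOC-RVRR-AMC, below its ~15 microM Km, by 5 nM full-length human furin at pH 7.0 after a 15-min compound preincubation. Inhibition derives from the 15-min fluorescence increase at 37C.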

[5] = tested on: Zika virus NS2B-NS3 protease (unlinked complex); assay: Confirmatory screen GU AMC qHTS for Zika virus inhibitors (AID 1347153); note: nearly all actives have a fitted effect of over 70% in size
In short: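 Noncovalent NS2B hydrophilic domain/NS3 protease complex (25 nM) in 10 mM Tris-HCl pH 8.0, 0.01% Tween 20 was preincubated 15 min at room temperature with compounds. Then 10 µM AMC substrate (Km 18.3 µM) was added; fluorescence was read over 15 min and fitted to a 4-parameter Hill equation.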

[6] = Vero cells viability qHTS for Zika virus inhibitors (AID 1347167)
In short: (§1)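 Luminescent ATP readout (CellTiter Glo) after 30 min at 37 degrees C gives viability; cells in DMEM + 4% FBS were treated 24 to 48 hours with compound, following overnight attachment.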

[7] = HepG2 cells viability qHTS for Zika virus inhibitors (AID 1347168)
In short: as §1

[8] = Tertiary RLuc qRT-PCR qHTS assay for Zika virus inhibitors (AID 1347169); note: top concentration of the series differs between compounds; nearly all actives have a fitted effect of over 55% in size
In short: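 Vero cells (1,000/well) infected with recombinant ZIKV-RLuc (Cambodian) at MOI 1-2 after compound addition, 48-72 hrs at 37 degrees C. Live-cell Renilla luciferase substrate added; luminescence read after 1-1.5 hrs.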

[9] = Primary qHTS for small molecule stabilizers of the endoplasmic reticulum resident proteome: Secreted ER Calcium Modulated Protein (SERCaMP) assay (AID 1508630)
In short: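 The SH-SY5Y reporter protocol was run at 3 concentrations up to 38.3 uM (primary) or 11 concentrations (follow-up): 16 h compound, 100 nM thapsigargin for 4 h, then extracellular luciferase luminescence.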

[10] = tested on: Zika virus NS2B-NS3 protease (unlinked); assay: Optimization of GU AMC qHTS for Zika virus inhibitors: Unlinked NS2B-NS3 protease assay (AID 1347151); note: nearly all actives have a fitted effect of over 80% in size; note: potency is the fitted concentration of half-maximal effect
In short: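 Noncovalent NS2B hydrophilic domain–NS3 protease complex (25 nM final) in 10 mM Tris-HCl pH 8.0, 0.01% Tween 20; AMC substrate, room temperature 15 min (~20% conversion); fluorescence change normalized, 4-parameter Hill fit.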

[11] = tested on: Zika virus NS2B-NS3 protease (linked); assay: 384 well plate NINDS AMC confirmatory qHTS for Zika virus inhibitors (AID 1347163); note: nearly all actives have a fitted effect of over 50% in size; note: potency is the fitted concentration of half-maximal effect;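 for activity change, negative = inhibition: linked protease at 5 30 or 60 nM final depending on run; fluorescence of AMC released from Ac-VKTGKR-AMC peptide cleaved by the protease; top concentration of the series differs between compounds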
In short: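 Enzyme (5, 30 or 60 nM final) first met test compounds for ~15 min. The AMC-tagged peptide Ac-VKTGKR-AMC followed at 30 microM. Fluorescence was then recorded at 25 min and scaled against no-enzyme and no-inhibitor wells.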

[12] = tested on: Zika virus NS2B-NS3 protease (linked construct); assay: 384 well plate NINDS Rhodamine confirmatory qHTS for Zika virus inhibitors (AID 1347164);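 note: fluorescence from protease cleavage of Ac-LKRR-rhodamine 110 substrate; nearly all actives have a fitted effect of over 65% in size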; note: potency is the fitted concentration of half-maximal effect; for activity change, negative = inhibition: top concentration of the series differs between compounds
In short: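 Linked NS2B-NS3 protease (final 5, 30 or 60 nM) preincubated ~15 minutes with compounds, then 10 microM Ac-LKRR-Rhodamine 110 added. Fluorescence (485/538 nm) read after 25 minutes at room temperature, normalized to no-enzyme and no-inhibitor controls.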

[13] = ZIKV-mCherry secondary qHTS for Zika virus inhibitors (AID 1347158); note: top concentration of the series differs between compounds
In short: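 This orthogonal imaging screen measured ZIKV-mCherry infection of Vero cells exposed to compound, MOI 1, 48-72 h. Percent infection came from segmented nuclei scored mCherry-positive above 3 SD of negative controls.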

Chain of Furin (Homo sapiens) (P09958 whole entry, looked up): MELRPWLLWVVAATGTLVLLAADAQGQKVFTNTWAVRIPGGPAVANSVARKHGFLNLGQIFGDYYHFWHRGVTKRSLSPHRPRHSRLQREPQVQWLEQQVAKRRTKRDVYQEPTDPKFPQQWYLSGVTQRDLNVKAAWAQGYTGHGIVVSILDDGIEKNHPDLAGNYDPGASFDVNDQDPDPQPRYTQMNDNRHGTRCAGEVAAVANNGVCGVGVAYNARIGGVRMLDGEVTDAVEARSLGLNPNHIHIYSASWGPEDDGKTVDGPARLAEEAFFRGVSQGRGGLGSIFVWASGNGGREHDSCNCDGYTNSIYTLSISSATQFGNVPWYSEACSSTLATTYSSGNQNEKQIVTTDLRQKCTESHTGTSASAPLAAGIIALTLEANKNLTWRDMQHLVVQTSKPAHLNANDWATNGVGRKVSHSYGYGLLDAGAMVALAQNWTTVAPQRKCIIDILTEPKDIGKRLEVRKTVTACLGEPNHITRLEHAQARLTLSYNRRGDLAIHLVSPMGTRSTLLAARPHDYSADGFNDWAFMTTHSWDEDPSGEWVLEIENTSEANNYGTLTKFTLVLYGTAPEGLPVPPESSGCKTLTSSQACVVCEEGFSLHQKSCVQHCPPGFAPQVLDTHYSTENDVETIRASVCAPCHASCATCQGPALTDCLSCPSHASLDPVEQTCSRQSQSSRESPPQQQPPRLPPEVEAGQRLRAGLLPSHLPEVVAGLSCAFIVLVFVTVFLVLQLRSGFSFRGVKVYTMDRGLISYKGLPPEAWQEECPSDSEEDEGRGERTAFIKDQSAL
Chain of Cytochrome P450 3A4 (Homo sapiens) (P08684 whole entry, looked up): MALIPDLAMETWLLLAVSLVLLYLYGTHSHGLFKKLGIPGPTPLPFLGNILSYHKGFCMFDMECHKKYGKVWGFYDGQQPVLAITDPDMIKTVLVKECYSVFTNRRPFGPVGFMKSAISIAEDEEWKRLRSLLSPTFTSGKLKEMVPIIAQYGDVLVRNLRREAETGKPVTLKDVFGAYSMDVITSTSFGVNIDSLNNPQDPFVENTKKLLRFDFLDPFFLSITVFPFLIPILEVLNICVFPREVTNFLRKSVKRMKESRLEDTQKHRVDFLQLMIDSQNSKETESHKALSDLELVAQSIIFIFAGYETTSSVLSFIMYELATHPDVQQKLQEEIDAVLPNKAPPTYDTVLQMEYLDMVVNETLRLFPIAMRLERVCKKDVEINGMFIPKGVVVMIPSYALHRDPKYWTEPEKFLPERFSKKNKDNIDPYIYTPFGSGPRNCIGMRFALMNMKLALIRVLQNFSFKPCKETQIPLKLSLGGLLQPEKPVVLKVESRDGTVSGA

## CN(Cc1cnc2nc(N)nc(N)c2n1)c1ccc(C(=O)NC(CCC(=O)O)C(=O)O)cc1 (configuration not stated)
[1]
  Potency: inactive
[2]
  outcome: inactive
[3]
  outcome: inactive
[4]; at 57.5 µM (top of the series)
  activity change, negative = inhibition: 6.64% (inactive)
[4]; measured here: cell count channel max response
  max response: 7.14%
[4]; measured here: lipid channel max response
  max response: 16%
Furin (Homo sapiens)
  Potency: 21.5 µM (active)
[5]
  Potency: inactive
[6]
  Potency: inactive
[7]
  Potency: inactive
[8]
  Potency: inactive
[9]
  Potency: inactive

## CN1CCN(C(=O)CCN2C(=O)/C(=C\c3ccccc3F)SC2=S)CC1
Furin (Homo sapiens)
  Potency: inactive
[10]
  Potency: 49.4 µM (active)
[11]
  Potency: 251 µM (active)
[12]
  Potency: inactive
[6]
  Potency: inactive
[7]
  Potency: inactive
[8]
  Potency: inactive

## CC(=O)NC(CC(C)C)C(=O)NC(CC(C)C)C(=O)NC(C=O)CCCN=C(N)N (configuration not stated)
Furin (Homo sapiens)
  Potency: inactive

## Cc1cccc(C)c1NS(=O)(=O)c1ccc(NS(=O)(=O)c2ccc3c(c2)OCCO3)cc1
Furin (Homo sapiens)
  Potency: inactive
[5]
  Potency: inactive
[11]
  Potency: 200 µM (active)
[12]
  Potency: 126 µM (active)

## Nc1ncnc2c1ncn2[C@@H]1O[C@H](CSCC[C@H](N)C(=O)O)[C@@H](O)[C@H]1O
Furin (Homo sapiens)
  Potency: inactive
[10]
  Potency: inactive
[13]
  Potency: inactive
[11]
  Potency: inactive
[12]
  Potency: inactive
[6]
  Potency: inactive
[7]
  Potency: inactive
[8]
  Potency: inactive
